A selection: hits, their analogues and other compounds. The true share with any hit is near 3.6%.
mHTT CaM bind: mutant huntingtin-calmodulin interaction inhibitors – biochemical, AlphaScreen, primary screen; P42858; AlphaScreen His-mHTT/GST-CaM binding, luminescence; inhibition, % at 15 µM; 190,000 tested, 3.6% active
Target sequence (P42858 whole entry, looked up, change not shown): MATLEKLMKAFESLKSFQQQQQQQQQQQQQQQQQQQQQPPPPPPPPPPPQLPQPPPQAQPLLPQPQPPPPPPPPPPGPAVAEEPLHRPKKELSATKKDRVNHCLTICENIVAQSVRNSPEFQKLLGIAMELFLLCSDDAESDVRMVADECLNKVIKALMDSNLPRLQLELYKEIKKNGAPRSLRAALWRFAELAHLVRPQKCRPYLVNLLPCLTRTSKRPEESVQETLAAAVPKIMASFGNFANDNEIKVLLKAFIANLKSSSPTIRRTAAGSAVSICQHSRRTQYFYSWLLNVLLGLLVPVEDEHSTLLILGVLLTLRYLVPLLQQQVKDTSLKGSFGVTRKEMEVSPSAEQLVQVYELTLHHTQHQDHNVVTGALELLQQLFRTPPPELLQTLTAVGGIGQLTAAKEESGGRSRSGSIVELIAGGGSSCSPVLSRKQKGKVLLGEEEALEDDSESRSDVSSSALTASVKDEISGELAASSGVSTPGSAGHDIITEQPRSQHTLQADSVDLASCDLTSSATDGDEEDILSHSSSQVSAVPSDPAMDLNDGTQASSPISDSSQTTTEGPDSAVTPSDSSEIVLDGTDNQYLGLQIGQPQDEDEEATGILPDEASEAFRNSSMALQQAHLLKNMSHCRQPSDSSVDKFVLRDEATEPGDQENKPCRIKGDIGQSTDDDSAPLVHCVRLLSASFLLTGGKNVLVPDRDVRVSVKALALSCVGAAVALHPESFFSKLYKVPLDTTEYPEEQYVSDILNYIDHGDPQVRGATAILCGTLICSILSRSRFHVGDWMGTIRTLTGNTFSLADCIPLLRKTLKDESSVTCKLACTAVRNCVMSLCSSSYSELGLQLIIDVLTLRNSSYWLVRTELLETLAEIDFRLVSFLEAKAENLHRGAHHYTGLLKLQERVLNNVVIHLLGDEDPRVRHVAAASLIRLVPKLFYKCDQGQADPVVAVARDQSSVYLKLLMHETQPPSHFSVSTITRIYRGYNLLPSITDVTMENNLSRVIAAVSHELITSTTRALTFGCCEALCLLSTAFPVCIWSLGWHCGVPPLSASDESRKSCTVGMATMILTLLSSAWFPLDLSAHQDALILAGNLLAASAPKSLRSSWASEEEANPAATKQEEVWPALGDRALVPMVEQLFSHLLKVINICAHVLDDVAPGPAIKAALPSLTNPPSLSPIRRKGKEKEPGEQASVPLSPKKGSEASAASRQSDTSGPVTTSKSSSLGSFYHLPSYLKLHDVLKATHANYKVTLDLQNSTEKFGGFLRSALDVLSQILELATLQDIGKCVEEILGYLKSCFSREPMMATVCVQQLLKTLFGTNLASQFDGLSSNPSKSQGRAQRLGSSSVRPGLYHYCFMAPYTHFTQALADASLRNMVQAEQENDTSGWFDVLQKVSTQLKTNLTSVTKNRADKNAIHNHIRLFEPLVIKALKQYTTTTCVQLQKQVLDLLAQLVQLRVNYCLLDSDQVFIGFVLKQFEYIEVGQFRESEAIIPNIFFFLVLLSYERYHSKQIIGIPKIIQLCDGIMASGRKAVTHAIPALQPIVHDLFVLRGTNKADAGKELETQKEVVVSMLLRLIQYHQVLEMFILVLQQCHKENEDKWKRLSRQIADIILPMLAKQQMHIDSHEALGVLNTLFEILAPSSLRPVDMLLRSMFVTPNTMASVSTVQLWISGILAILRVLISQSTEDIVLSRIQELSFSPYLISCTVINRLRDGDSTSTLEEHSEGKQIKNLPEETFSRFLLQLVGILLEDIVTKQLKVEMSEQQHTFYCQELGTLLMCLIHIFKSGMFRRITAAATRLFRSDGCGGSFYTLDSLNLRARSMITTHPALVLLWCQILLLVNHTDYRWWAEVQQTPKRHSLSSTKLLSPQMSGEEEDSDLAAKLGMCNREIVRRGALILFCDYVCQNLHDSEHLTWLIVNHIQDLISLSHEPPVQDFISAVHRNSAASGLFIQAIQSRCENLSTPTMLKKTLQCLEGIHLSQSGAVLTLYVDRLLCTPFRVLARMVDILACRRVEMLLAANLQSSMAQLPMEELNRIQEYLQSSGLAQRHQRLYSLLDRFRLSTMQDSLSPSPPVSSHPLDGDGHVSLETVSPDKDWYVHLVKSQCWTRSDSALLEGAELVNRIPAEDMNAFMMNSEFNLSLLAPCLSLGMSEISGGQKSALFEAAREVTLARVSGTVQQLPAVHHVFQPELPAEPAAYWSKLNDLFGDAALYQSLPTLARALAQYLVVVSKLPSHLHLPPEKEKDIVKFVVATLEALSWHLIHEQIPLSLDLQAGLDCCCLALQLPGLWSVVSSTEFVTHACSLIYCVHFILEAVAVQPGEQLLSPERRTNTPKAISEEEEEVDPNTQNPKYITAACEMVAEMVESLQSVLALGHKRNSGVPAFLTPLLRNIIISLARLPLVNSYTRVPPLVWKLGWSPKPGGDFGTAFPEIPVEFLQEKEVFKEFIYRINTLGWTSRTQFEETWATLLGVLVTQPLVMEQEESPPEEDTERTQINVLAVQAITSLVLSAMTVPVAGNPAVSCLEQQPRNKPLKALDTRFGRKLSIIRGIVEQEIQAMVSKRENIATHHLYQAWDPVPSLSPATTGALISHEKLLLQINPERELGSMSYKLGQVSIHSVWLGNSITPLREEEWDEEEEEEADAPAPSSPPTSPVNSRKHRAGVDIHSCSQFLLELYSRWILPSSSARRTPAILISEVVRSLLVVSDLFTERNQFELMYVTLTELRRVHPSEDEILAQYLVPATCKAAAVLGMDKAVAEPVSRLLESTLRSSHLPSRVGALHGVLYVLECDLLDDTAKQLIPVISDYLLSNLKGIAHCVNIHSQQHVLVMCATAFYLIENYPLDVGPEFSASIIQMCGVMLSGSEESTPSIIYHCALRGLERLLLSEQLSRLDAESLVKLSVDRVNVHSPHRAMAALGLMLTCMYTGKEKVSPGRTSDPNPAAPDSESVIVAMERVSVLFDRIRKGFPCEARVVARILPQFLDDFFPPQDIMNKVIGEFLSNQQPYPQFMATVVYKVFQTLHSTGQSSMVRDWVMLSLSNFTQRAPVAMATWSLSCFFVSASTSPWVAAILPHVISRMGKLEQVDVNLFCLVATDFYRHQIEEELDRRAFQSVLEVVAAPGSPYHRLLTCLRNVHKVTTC
Pf apPOL block: Pf-apPOL inhibitors, biochemical, fluorescence; inhibition, % at 10 µM; 210,000 tested, 0.25% active; Recombinant Pf-apPOL, molecular beacon fluorescence, 1.5 h
Hits are given with their value; ! = not confirmed by another sample. Rule as the data show it: active = inhibition above about 50%; inactive = the rest.

How did O=C(CSc1ccccc1)Nc1nnc(-c2cc(Cl)sc2Cl)o1 do in these assays?
mHTT CaM bind: inactive; Pf apPOL block: inactive

What do the screens show for `CCc1c(C)c(C#N)c2nc3ccccc3n2c1NCCO`?
mHTT CaM bind: inactive; Pf apPOL block: 73.1

How did Cn1ccc2c(N3CCCCC3)cc3c(c21)C1CCC3C1 (stereo not drawn) do in these assays?
mHTT CaM bind: 78; Pf apPOL block: inactive

What do the screens show for `Cc1cccc(Cl)c1Oc1c([N+](=O)[O-])c(C)nn1C`?
Pf apPOL block: inactive

Results for CC(=O)N1CCc2cc(Br)cc(S(=O)(=O)Nc3cccc4c3CCCC4)c21 ?
mHTT CaM bind: inactive; Pf apPOL block: inactive

How did Cc1noc(COC2CCCN(C(=O)c3ccncc3)C2)n1 (stereo not drawn) do in these assays?
mHTT CaM bind: inactive; Pf apPOL block: inactive

What do the screens show for `O=C(c1ccc(N2CCNC(c3ccccc3)C2)nc1)N1CCCCC1` (stereo not drawn)?
mHTT CaM bind: inactive; Pf apPOL block: inactive

Results for Cc1ccc(S(=O)(=O)N=C(Nc2ccccn2)c2ccccc2)cc1 ?
mHTT CaM bind: inactive; Pf apPOL block: inactive

How did O=S(=O)(Nc1ccc(F)cc1)c1ccccc1 do in these assays?
mHTT CaM bind: inactive; Pf apPOL block: inactive

How did COc1ccc(CCNC(=O)C2(C)CCC(=O)N2Cc2ccccc2)cc1OC (stereo not drawn) do in these assays?
mHTT CaM bind: inactive; Pf apPOL block: inactive

How did CC(=O)c1cccc(NC(=O)C2Oc3ccccc3NC2=O)c1 (stereo not drawn) do in these assays?
mHTT CaM bind: inactive; Pf apPOL block: inactive

Results for Cc1ccccc1CC(=O)Nc1nnc(C2CC(=O)N(c3ccccc3)C2)o1 (stereo not drawn) ?
mHTT CaM bind: 50.0; Pf apPOL block: inactive

How did Cc1cccc(C2=NN(c3ccc(Br)cc3)[C@@H](C(=O)N3CCOC3=O)[C@@H]2c2ccc(F)cc2)c1 do in these assays?
mHTT CaM bind: 76; Pf apPOL block: inactive

What do the screens show for `O=C(NCCOc1ccc(F)cc1)C(=O)NCc1ccccc1Cl`?
mHTT CaM bind: inactive; Pf apPOL block: inactive

Results for Cc1ccc(C2C(C#N)=C(N)N(c3ncn[nH]3)C3=C2C(=O)CCC3)cc1 (stereo not drawn) ?
mHTT CaM bind: inactive; Pf apPOL block: inactive

Results for CCC(=O)N1CCc2c(C(=O)NC3CC3)cccc21 ?
mHTT CaM bind: inactive; Pf apPOL block: inactive

Results for CN1CCN(NC(=O)c2ccccc2[N+](=O)[O-])CC1 ?
mHTT CaM bind: inactive; Pf apPOL block: inactive

How did CCOCCCNC(=O)N1CC(CC)Oc2ccc(C)cc21 (stereo not drawn) do in these assays?
mHTT CaM bind: inactive; Pf apPOL block: inactive

Results for O=C1CCCC2=C1C(c1ccc3c(c1)OCO3)C1C(=O)c3ccccc3C1=N2 (stereo not drawn) ?
mHTT CaM bind: 55.0; Pf apPOL block: inactive

What do the screens show for `CC(=O)Nc1ccc2c(c1)C1C=CCC1C(C(=O)O)N2` (stereo not drawn)?
mHTT CaM bind: 89; Pf apPOL block: inactive

How did COc1ccc2[nH]cc(CN3CCC(C(=O)NC4CCCc5ccccc54)CC3)c2c1 (stereo not drawn) do in these assays?
mHTT CaM bind: 69; Pf apPOL block: inactive

How did COc1ccc(N2COc3ccc4c(c3C2)OC(=Cc2cc(OC)c(OC)c(OC)c2)C4=O)cc1 do in these assays?
mHTT CaM bind: inactive; Pf apPOL block: inactive

Results for O=[N+]([O-])c1ccc(N2N=C(c3ccc(O)cc3)CC2c2ccc(F)cc2)cc1 (stereo not drawn) ?
mHTT CaM bind: 98; Pf apPOL block: inactive

Results for CC(C)C(=O)N1CCCC(c2ccnc(Nc3cccc(F)c3)n2)C1 (stereo not drawn) ?
mHTT CaM bind: inactive; Pf apPOL block: inactive

How did CC1(C)Cc2c(sc3nc(SCC(=O)O)n(-c4ccccc4)c(=O)c23)CO1 do in these assays?
mHTT CaM bind: inactive; Pf apPOL block: inactive

Results for COc1ccc(CN2CCc3nc(N4CCN(c5ccc(F)cc5)CC4)ncc3C2)cc1 ?
mHTT CaM bind: inactive; Pf apPOL block: inactive

Results for Oc1oc(-c2ccc(Cl)cc2)nc1C=Nc1ccc(Br)cn1 ?
mHTT CaM bind: inactive; Pf apPOL block: inactive

Results for CCC(=O)N1CCc2cc(S(=O)(=O)Nc3cccc4c3CCCC4)ccc21 ?
mHTT CaM bind: inactive; Pf apPOL block: inactive

Results for Cn1cccc1C1CC(c2ccccc2Cl)=NN1C(=O)CN1CCCCC1 (stereo not drawn) ?
mHTT CaM bind: 93.9; Pf apPOL block: inactive

How did Clc1ccccc1C1CC(c2ccco2)=Nc2ccccc2S1 (stereo not drawn) do in these assays?
mHTT CaM bind: 51.0; Pf apPOL block: inactive

How did CC(C)CC(=O)N1CCc2c(c(C(=O)NCc3ccc4c(c3)OCO4)nn2C)C1 do in these assays?
mHTT CaM bind: inactive; Pf apPOL block: inactive

What do the screens show for `O=C(Nc1ccc(N2CCCC2)cc1)C(Cl)(Cl)Cl`?
mHTT CaM bind: 74; Pf apPOL block: inactive

How did COc1cc2c(cc1OC)C(C(=O)Nc1ccc(C(C)C)cc1)C(c1ccccc1F)N(C)C2=O (stereo not drawn) do in these assays?
mHTT CaM bind: inactive; Pf apPOL block: inactive

How did O=[N+]([O-])c1ccc(-c2csc(Nc3ccc(Oc4ccccc4)cc3)n2)cc1 do in these assays?
mHTT CaM bind: 60; Pf apPOL block: inactive

Results for COc1ccc(Cl)cc1Nc1nc(-c2sc(NC(C)=O)nc2C)cs1 ?
mHTT CaM bind: inactive; Pf apPOL block: inactive

What do the screens show for `O=C(Nc1cccc2nsnc12)c1cc2nc(-c3cccs3)cc(C(F)(F)F)n2n1`?
mHTT CaM bind: inactive; Pf apPOL block: inactive

What do the screens show for `COCCCNC(=O)c1cnn2c(C(F)(F)F)cc(-c3ccccc3)nc12`?
mHTT CaM bind: inactive; Pf apPOL block: inactive

Results for Cc1occc1C(=O)N1CCN(c2ccccn2)CC1 ?
mHTT CaM bind: inactive; Pf apPOL block: inactive

How did Cc1ccc(N2NC(=O)/C(=C\c3cccs3)C2=O)cc1Cl do in these assays?
mHTT CaM bind: inactive; Pf apPOL block: inactive

How did COc1ccc(/C=C2\SC(=O)N(Cc3ccccc3)C2=O)cc1 do in these assays?
mHTT CaM bind: inactive; Pf apPOL block: inactive

How did O=C(O)c1cccc(NC(=O)c2ccc(Cl)cc2)c1 do in these assays?
mHTT CaM bind: inactive; Pf apPOL block: inactive

Results for CC12CC3(C)CC(C)(C1)CC(C(=O)Nc1ccc(C45CC6CC(CC(C6)C4)C5)cc1)(C2)C3 ?
mHTT CaM bind: inactive; Pf apPOL block: inactive

How did O=C(CN1C(=O)/C(=C/c2ccccc2F)Sc2ccccc21)N1CCN(C2CCCCC2)CC1 do in these assays?
mHTT CaM bind: 75; Pf apPOL block: inactive

Results for Cc1cccc(CNC(=O)CC2Sc3ncccc3N(C)C2=O)c1 (stereo not drawn) ?
mHTT CaM bind: inactive; Pf apPOL block: inactive

How did COc1ccc(C=C2Oc3c(ccc4c3CN(Cc3ccccn3)CO4)C2=O)cc1OC do in these assays?
mHTT CaM bind: inactive; Pf apPOL block: inactive

What do the screens show for `Cc1ccc(CN(Cc2cccnc2)C(=O)Nc2ccc(Cl)c(Cl)c2)cc1`?
mHTT CaM bind: 81.0; Pf apPOL block: inactive

How did C=CCc1ccccc1OCC(O)CN1CCN(c2ccccc2)CC1 (stereo not drawn) do in these assays?
mHTT CaM bind: 74; Pf apPOL block: inactive

Results for NC(=O)NN=Cc1cc(C(F)(F)F)cc(C(F)(F)F)c1 ?
Pf apPOL block: inactive

What do the screens show for `c1ccc(Nc2nc(-c3ccccc3)[n+](-c3ccccc3)s2)cc1`?
mHTT CaM bind: inactive; Pf apPOL block: inactive

Results for Cn1nnnc1NC(=O)c1ccccc1F ?
mHTT CaM bind: inactive; Pf apPOL block: inactive

How did COc1c(C(=O)NC(C)(C)C)sc2ccc(F)cc12 do in these assays?
mHTT CaM bind: inactive; Pf apPOL block: inactive

Screening results from PubChem BioAssay.
